The values that follow come from PubChem BioAssay AID1626 (SRMLSC, 2009).

The structures appear in SMILES notation. “And” between values parts separate entries of the source, which are not always exact repeats. Identical values can stand only once. About 2,000 (0.91%) of roughly 220,000 compounds were called active. Another 2% or so got no clear call; they are omitted. These entries were drawn from the full list. Entries with a potency or affinity are not part of this list. A number with no mark means an inactive call. Cut-off read from the data, not from the text of the source: inconclusive = inhibition above about 80% without an active follow-up result; inactive = below that; test concentration not stated here.

The experiment in a line: M. tuberculosis H37Rv growth inhibitors, H37Rv strain (AID 1626).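 Note: bacteria incubated seven days before Alamar blue readout; 0% = bacteria only wells and 100% = bacteria with antibiotic wells.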 As to conditions: stronger effect = higher value, concentration not given here.
For the compound `COc1ccc(-n2c(O)c(C(C)=NCc3ccco3)c(=O)[nH]c2=O)cc1`, the inhibition (as a rule, the change of the read-out against control, counted positive when it falls) is 2.3%. Under `CCOC(=O)C1=C(CSc2nc(-c3ccccc3)ccc2C#N)OC(N)=C(C#N)C1c1ccccc1` (stereo not given) stands -11.5%; under `CCn1c(CCc2nc3ccccc3[nH]2)n[nH]c1=S`, -3.65%. Under `Cc1cccc(Cl)c1NC(=O)N1CCN(c2ccnc3cc(Cl)ccc23)CC1` stands 0.44%; under `Cc1ccc(F)cc1NC(=O)N1CCN(c2ccnc3cc(Cl)ccc23)CC1`, 25.6%. For the compound `CC(=O)N1CCN(c2ccnc3cc(Cl)ccc23)CC1`, the inhibition was -0.19%. Under `COc1ccccc1NC(=O)N1CCN(c2ccnc3cc(Cl)ccc23)CC1` stands 9.81%; under `O=C(N/N=C/c1ccc2c(c1)OCO2)c1cc(-c2ccccc2)nc2ccccc12`, 9.28%; under `CC1CCCCC1NC(=O)COc1ccc(-n2cnnn2)cc1` (stereo not given), 3.54%.

Consider `COc1ccc(/C=N/NC(=O)Cn2cnc3c2c(=O)n(C)c(=O)n3C)cc1`, for which the inhibition was 0.48%. In the case of `CCc1ccc(C(C(=O)NC(C)(C)CC)N(Cc2ccco2)C(=O)Cn2nnc3ccccc32)cc1` (stereo not given) it was 2.42%.

Consider `COc1ccc(NS(=O)(=O)c2ccc(Cl)c(NC(=O)c3cccnc3Cl)c2)cc1`, for which the inhibition is 9.9%. Under `O=[N+]([O-])c1cccc2c(Cl)ccnc12` stands -5.33%; under `Cc1ccc(C(=O)CC(=O)c2ccc(C(C)(C)C)cc2)cc1`, 3.46%. In the case of `Cc1ccc(NCCC(=O)c2ccc(Cl)cc2)cc1` it was 51.3%; in that of `Cc1ccc(C(=O)CNc2cccc(Cl)c2)cc1`, -5.8%; in that of `Cc1ccc(O)c(C(=O)CC(=O)c2cccc(F)c2)c1`, 62.1%. `Cc1ccc(C(=O)CNc2ccc(Cl)cc2)cc1`: the inhibition is -1.34%. In the case of `CC(C)(C)c1ccc(C(=O)NNC(=O)c2ccc(Cl)cc2)cc1` it was 1.17%; in that of `CCOC(=O)c1c(CS(=O)(=O)c2ccccc2)n(C)c2cc(Br)c(O)c(CN(C)C)c12`, -0.08%; in that of `COc1cccc(N=Nc2c(N)[nH]n3c(=O)cc(-c4ccccc4)nc23)c1`, 70.2%. Under `CCC(Oc1ccccc1)C(=O)N1CCN(c2ccccn2)CC1` (stereo not given) stands 0.51%. As to `O=C(Nc1ccc(-c2nnn(CC(=O)N3CCN(C(=O)c4ccco4)CC3)n2)cc1)c1ccccc1F`, the inhibition is -1.57%. Take `O=C(O)/C=C/C(=O)NC1CC1`: the inhibition is -1.35%.

On to `O=C1OC(/C(=C\Nc2ccc(F)cc2F)[N+](=O)[O-])c2ccccc21` (stereo not given), for which the inhibition was 6.38%. Under `Cc1ccc(N/C=C(\C2OC(=O)c3ccccc32)[N+](=O)[O-])c(C)c1` (stereo not given) stands 0.81%; under `O=C(c1cccc([N+](=O)[O-])c1)N1CCN(c2cccc(Cl)c2)CC1`, 2.48%. In the case of `O=C(c1ccc([N+](=O)[O-])s1)N1CCN(c2ccccc2)CC1` it was 2.71%; in that of `COc1ccc(C2Nc3ccccc3C(=O)N2c2ccccc2)cc1COc1ccccn1` (stereo not given), 6.87%; in that of `CCN(CC)CCNS(=O)(=O)c1ccc(C(=O)NN)cc1`, 2.36%. With `Cc1cccc(C)c1OCc1nnc2c3cnn(C)c3ncn12`, the inhibition was -9.69%. For `COC(=O)c1c(C)oc(C)c1S(=O)(=O)N(C)C1CCCCC1`, the inhibition is -4.71%. With `O=[N+]([O-])c1ccc(N=Cc2ccc(Br)c([N+](=O)[O-])c2)cc1`, the inhibition was 8.65%.

As for `C(=Nc1ccc(Nc2ccccc2)cc1)c1ccc2ccccc2c1`, the inhibition is 51.2%. `COc1ccc(C(=O)CN2C3=NCCCN3c3ccccc32)cc1OC`: the inhibition is -2.22%. In the case of `CCc1c(C(=O)N/N=C/c2ccsc2)csc1C` it was -6.79%.

`CCc1ccc(C(=O)NC(C(=O)O)C(C)C)cc1` (stereo not given): the inhibition is -19.3%. Turning to `COc1cccc(NC(=O)CCSc2ccc3ccccc3n2)c1`, the inhibition was 28.7%.

For `COc1ccc(NC(=O)CCSc2ccc3ccccc3n2)cc1`, the inhibition was 70.9%. In the case of `Cc1cc(C)n2nc(N)c(N=Nc3cccc(Cl)c3)c2n1` it was 79.8%.

Turning to `Cc1nc(S/C(=C/c2ccc(-c3ccc(C(=O)O)cc3)o2)C(=O)O)n[nH]1`, the inhibition was -17.2%.

As for `CC(=O)c1ccc(-c2ccc(/C=C(/Sc3n[nH]c(C)n3)C(=O)O)o2)cc1`, the inhibition was 6.55%. Take `O=c1oc2ccccc2c(N2CCCCC2)c1CN1CCCCC1`: the inhibition is 1.71%. Under `COc1ccc(OC)c(NC(=O)c2cc3ccccc3o2)c1` stands 7.13%. Consider `COc1ccc(OC(=O)c2cc3ccccc3o2)cc1`, for which the inhibition was 0.38%. In the case of `O=C1CCCC2=C1C(c1ccncc1)c1c(nc(SCc3ccccc3Cl)[nH]c1=O)N2` (stereo not given) it was 11.3%. Turning to `CC[C@@H](C)C(NC(=O)OC(C)(C)C)c1cn([C@@H](CCC(=O)OC(C)(C)C)C(=O)N2CCN(C(=O)OC(C)(C)C)CC2)nn1` (stereo not given in full), the inhibition was -1.45%. In the case of `O=C(c1ccc(COc2c(F)c(F)c(F)c(F)c2F)o1)N1CCN(Cc2ccc3c(c2)OCO3)CC1` it was -9.41%; in that of `O=C(c1ccc(COc2ccccc2Cl)o1)N1CCN(Cc2ccc3c(c2)OCO3)CC1`, -0.88% and 13.3%; in that of `OCCC1CN(Cc2cccc(-n3cccn3)c2)CCN1Cc1ccccc1` (stereo not given), -1.74%.

For the compound `CC(CCc1ccccc1)NC(=O)CSc1nc(N)cc(N)n1` (stereo not given), the inhibition is -5.33%. For the compound `COc1cccc(C2(O)CCN(Cc3ccncc3)CC2)c1`, the inhibition is -10.2%. On to `COc1cc2c(C(=O)O)c(C)n(C)c2cc1Br`, for which the inhibition is -0.16%. Under `Cc1cnc(C(=O)NCc2ccc(Cl)cc2Cl)cn1` stands -2.88%; under `C#CCSc1nc(C)cc(C(=O)OCC)c1C#N`, -3.19%. Turning to `CCOC(=O)c1cc(C)nc(SC)c1C#N`, the inhibition was 2.58%. Under `NC1=NC(c2ccccc2)=NC1(NC(=O)c1ccccc1)C(Cl)Cl` (stereo not given) stands -0.7%; under `COC(=O)c1ccc(OCC(O)CN(CCO)CC(O)Cn2ccc3ccccc32)cc1` (stereo not given), 4.35%; under `COc1ccc(OCC(O)CN(CCO)CC(O)Cn2ccc3ccccc32)cc1` (stereo not given), 3.01%.

Take `Cc1ccsc1C(=O)C1CCCN(Cc2cc(F)ccc2-n2cccn2)C1` (stereo not given): the inhibition is 10.8%.
